# Measured values from the supplement of paper PMC11417369.
# ± gives the standard deviation of the averaged measurements. The full ranking holds about 25,000 sequences; the median of “ln(normalized median fluorescence intensity)” is about 8.9, and the highest 2% start at about 10. Shown is part of a subset that was picked to be rich in the highest values.
# System: PfAP2-LT AP2 domain (GST-tagged)
# Experiment: gcPBM binding intensity (ln(normalized median fluorescence intensity)); higher = stronger DNA binding
# Method in brief: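 Plasmodium falciparum DNA-binding domains carrying a GST tag were expressed in E. coli and applied for 1 h, at about 25 μg on average, to an Agilent 4 × 180k array. The array held primer-extended double-stranded 36-bp intergenic genomic probes together with negative controls, and binding took place in 1× PBS with 1% milk, 0.2 mg/ml BSA, 0.5% salmon testes DNA and 0.03% Triton X-100. An Alexa488 anti-GST antibody detected bound protein, and the array was scanned at 488 nm. Binding intensity is taken as the highest Masliner-normalised natural-log median intensity across replicate spots of either probe orientation.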
row,Sequence,gcPBM binding intensity (ln)
1,CACCCATACACATACAAACACACATTCTATATATAT [CACACA_site1600],9.28 ± 0.46
2,ATTCATTATTCACCTTGTACACAAATGATTATCGTA [XGTACX_site455],8.93 ± 0.45
3,AAATAAAAAAAAAAAAAAAATAACTTAAATGGGATA [TGCATGCA_negctrl_site595],8.33 ± 0.58
4,TGAGGTAACTAAATATGTACGTAACGAAGATACATA [XGTACX_site8231],8.96 ± 0.5
5,AGGATACACGGACACACACACATATATATATATATA [CACACA_site4654],10.43 ± 0.078
6,ATAATACATACATACATACACACATATATATATATT [CACACA_site3576],9.29 ± 0.38
7,TTTGAGATAAAAGACTGTACTTAGAATGTATAAAAA [XGTACX_site203],8.48 ± 0.6
8,AAAAAAATAAAAAATATATAAATAATTAATACATGT [GTGCAC_negctrl_site633],8.62 ± 0.59
9,TTTATTAATAAACACACACACACACCCAAAATAAAA [CACACA_site7966],10.2 ± 0.18
10,AAAAGTATATATTCAGTGCATAGTCTTTAAATATAA [GTGCAC_site9522],8.7 ± 0.38
11,TTTTTAAAAAAGATAAGCGAAAGAATTAATTTTTAA [GTGCAC_negctrl_site197],8.13 ± 0.52
12,AACATATATAAATACACACACATATATATATGAAAT [CACACA_site4312],9.51 ± 0.26
13,AAAAAAAAAAAACACACACACACACCCACAAAATAT [CACACA_site1447],10.31 ± 0.028
14,ATAAAAAAAAGAAAAACACACACATATATATATATA [CACACA_site8243],9.77 ± 0.27
15,TGAAATGATATATAAACACACATATATATATATATA [CACACA_site3511],9.62 ± 0.25
16,GATGAAAATAGAAATACACACTAAAAAATAAAATTA [CACACA_site4764],8.85 ± 0.52
17,TATTTTATCATTTGCACACGCACACCGACATAAAAA [CACACA_site4348],9.26 ± 0.28
18,GTATAATAGAAACACACACACACACCCAAAAAAAAA [CACACA_site2010],10.3 ± 0.39
19,TACACATACACATACACACGCATAGAAACATACGAA [CACACA_site2137],9.48 ± 0.33
20,ATATATATATGTGGATGTACATATATCTCTTATTAT [XGTACX_site1748],9.05 ± 0.42
21,AATATAAGAAAAATAACACACACATAAACATATATA [CACACA_site8899],9.54 ± 0.35
22,CACACGCACGGACACACACACAAAAAAAAAAAGAAA [CACACA_site6378],9.34 ± 0.58
23,AGCACGCACAGACACACACACATATTTATATTTATA [CACACA_site6291],9.72 ± 0.39
24,TACAAAATGGGGAACACACACATATATATATATATA [CACACA_site3844],10.2 ± 0.05
25,AAAAAATTATATAATAATAGAACTATACATTTTATT [GTGCAC_negctrl_site645],8.44 ± 0.47

row,Sequence,gcPBM binding intensity (ln)
1,CATACACCCCAACACACACACACACCCATATATAAT [CACACA_site8097],10.3 ± 0.37
2,GTTTTGTACATATTCTCACACATATAAAAATACCCA [CACACA_site4446],8.77 ± 0.42
3,TTTTTCTAATTATGCACACATATCAAAATATTCAAT [CACACA_site2749],8.79 ± 0.46
4,AAATAATATAAACATACACACACACCGATATATATA [CACACA_site8945],9.92 ± 0.17
5,CGCGCACACGGACACACACACACACGGATATAAATA [CACACA_site7102],10 ± 0.4
6,ATATATATATATGTTAGTACTTATATTGAAATGGTA [XGTACX_site1406],9.05 ± 0.042
7,GTTTAGATAAAAGGGCGTACATCTATTTTTGACTAA [XGTACX_site7170],8.62 ± 0.36
8,CATAAATGTATATAAACATGCAAGGACAGACTTTTA [TGCATGCA_site900],8.92 ± 0.37
9,AAAAAAAACAGACACACACACAAATATATAAAAATA [CACACA_site1172],9.94 ± 0.35
10,TATTAAACTGGACACACACACACACCCATATATAAA [CACACA_site4579],10.15 ± 0.021
11,AAAAAAAACACGCGCACACACACACCCACAGACACA [CACACA_site5253],10.2 ± 0.14
12,AGATATAAGAAAAGCACACACACACTAGAAAAAAAA [CACACA_site5559],9.92 ± 0.33
13,ATAAAAAAAAGACACACACACATATATATATATATA [CACACA_site3073],10.2 ± 0.18
14,AAAGGATATAGACACACACACACATATATATATATA [CACACA_site2200],10.3 ± 0.32
15,AAAAAAAAAAAATGTGCACACGCGTACACCCAAAAA [CACACA_site8614],9.03 ± 0.4
16,TGATTTGTGCCGATTTGTACACATTTATATATATAT [XGTACX_site2154],9.13 ± 0.35
17,ATTATATTTATGTTGGTGCATTATACATGAAATTTA,8.68 ± 0.4
18,TAATTTTTCCAACTTTGTACAGATATATTAATAAAA [XGTACX_site7856],8.13 ± 0.35
19,ATCAAAAGAAAACACACACACATACATATATATATA [CACACA_site3795],10.1 ± 0.3
20,AAAAAATCAAAACACACACACACACTAGAAAAAAAA [CACACA_site4909],10.1 ± 0.49
21,ATAATATGAAAACACACACACACACTAGAAAAAAAA [CACACA_site5153],10.2 ± 0.27
22,TATTTATTAAAACACACACACACACCGACAAAATAA [CACACA_site4293],9.97 ± 0.25
23,TAAGTATAAATATTTACACACATTTGTTTTTTTTTA [CACACA_site7731],8.78 ± 0.4
24,TTTTCCCTCTTATTCACACAAAAAAAATAAAATAAA [CACACA_site4656],8.2 ± 0.42
